# Source: PubChem BioAssay AID738 (SRMLSC, 2007)
# Screen size: about 98,000 compounds; about 4,900 (5%) were called active. Rule as the data show it: active = inhibition above about 30%; inactive = the rest. The list comes from a sample in which actives are over-represented; it also holds similar structures and randomly drawn compounds.
# Experiment: yeast control strain growth suppression – counter-screen for post-Golgi transport modulator project, primary screen (AID 738)
# Details: efflux-deficient yeast background strain, growth absorbance A615, 16 h; at 10 µM; stronger effect = higher value
row,Structure (SMILES),inhibition
1,Cc1ccc(CNC(=O)COc2ccc(S(=O)(=O)NC(C)C)cc2)cc1,36.6% (active)
2,COc1cccc(Oc2ccc(N)cc2)c1,34% (active)
3,O=C1Cc2ccccc2Sc2ccc(Cl)cc21,7.76% (inactive)
4,CCCNC(=O)c1c(N)n(-c2ccc(S(N)(=O)=O)cc2)c2nc3ccccc3nc12,-2.52% (inactive)
5,CC(C)NC(=O)c1ccc(Sc2ccccc2)c([N+](=O)[O-])c1,-2.82% (inactive)
6,COc1ccc(Cl)cc1C(=O)Nc1ccc(N(C)C(C)=O)cc1,32.4% (active)
7,CSc1ccc(C#N)cc1NC(=O)c1cccc(Cl)c1,15.8% (inactive)
8,C#CCNc1nc(C(C)C)nc2c1nnn2Cc1ccccc1F,22.2% (inactive)
9,CCOC(=O)C1=C(CN2CCc3ccccc32)NC(=O)NC1c1cccc([N+](=O)[O-])c1 (stereo unspecified),1.33% (inactive)
10,Cc1cccc(Cn2c(SCCO)nc3c2c(=O)n(C)c(=O)n3C)c1,3.8% (inactive)
11,O=C(Nc1ccc2c(c1)OCCO2)c1ccc(Cl)c(S(=O)(=O)N2CCCCC2)c1,7.53% (inactive)
12,CCOc1cccc(C(=O)Nc2cnn(Cc3ccccc3)c2)c1,-4.4% (inactive)
13,COCCCNC(NC(=O)c1ccc(C)cc1)C(Cl)(Cl)Cl (stereo unspecified),-2.93% (inactive)
14,CCCOc1ccc(C2c3c(oc4cc(C)c(C)cc4c3=O)C(=O)N2CCCN2CCOCC2)cc1 (stereo unspecified),42.7% (active)
15,COc1ccccc1-c1n[nH]c2c1[C@H](C)CC[C@H]2C(C)C,38% (active)
16,O=C(Cn1cnc2ccccc2c1=O)NCC1COc2ccccc2O1 (stereo unspecified),-2.34% (inactive)
17,O=c1c2ccccc2nnn1CSc1nnnn1-c1ccccc1,19.6% (inactive)
18,Cc1cc(C)c2cc(CN(Cc3cccs3)Cc3nnnn3CC3CCCO3)c(=O)[nH]c2c1 (stereo unspecified),17% (inactive)
19,Cc1ccc(-n2nc(N)c3c(=O)oc(N(C)C)nc32)cc1,33.1% (active)
20,Cc1oc(-c2ccccc2F)nc1CS(=O)(=O)CC(=O)NCCCN(C)C1CCCCC1,13.5% (inactive)
21,CCOC(=O)c1cc2sccc2n1Cc1ccc(C#N)cc1,33.7% (active)
22,Cn1nnnc1SCC(=O)Nc1ccccc1C(=O)NC1CC1,2.02% (inactive)
23,CCOc1ccc(NC(=O)CCS(=O)(=O)c2cccc3nsnc23)cc1,32.5% (active)
24,Clc1ccc(COn2c(-c3ccc(Cl)cc3Cl)nc3ncccc32)cc1,66.1% (active)

row,Structure (SMILES),inhibition
1,COc1ccc2c(c1)CCc1c(C(=O)N3CCc4ccccc4C3)noc1-2,44.9% (active)
2,CSCc1cc(N(C)C)nc(SCc2ccc(Cl)cc2Cl)n1,15% (inactive)
3,CC(CN1CCOCC1)c1ccccc1 (stereo unspecified),5.77% (inactive)
4,COc1ccc(-c2c(C(C)=O)c(C)nc3sc4c(=O)n(-c5ccc(C)cc5)nnc4c23)cc1,16.1% (inactive)
5,CC(=O)Nc1ccccc1C(=O)C(=O)Nc1ccc(F)cc1,4.22% (inactive)
6,Cc1cc(Nc2ccccc2)nc(N)n1,4.89% (inactive)
7,C=CCNc1nc(N)c(C(=C(C#N)C#N)c2ccccc2)s1,5.44% (inactive)
8,Cc1ccccc1-n1c(C)cc(/C=N/NC(=O)c2ccc(CN3CCOCC3)cc2)c1C,7.99% (inactive)
9,Cc1ccc(NS(=O)(=O)c2c(C)[nH]c(=O)[nH]c2=O)cc1C,11.7% (inactive)
10,CC12c3ccccc3C(c3ccccc31)C1C(=O)N(Cc3cccnc3)C(=O)C12 (stereo unspecified),4.53% (inactive)
11,N#Cc1c(C(F)(F)F)cc(-c2ccccc2)nc1SCC(=O)N1CCOCC1,-3.4% (inactive)
12,CN1CC(c2ccccc2)C2(COc3ccccc3C2=O)C12C(=O)Nc1ccccc12 (stereo unspecified),32.5% (active)
13,Cn1c(NN)nc2sc3c(c2c1=O)CCC3,7.4% (inactive)
14,Cc1nn(CC(=O)Nc2nc3ccccc3s2)c(C)c1[N+](=O)[O-],-2.54% (inactive)
15,CCCCCCOC(=O)NCC(O)c1ccccc1 (stereo unspecified),4.19% (inactive)
16,O=C1c2cccc3cccc(c23)N1CN1CCN(c2ccccn2)CC1,32.2% (active)
17,Cc1cc2c(cc1C)N(C(=O)CN1C(=O)c3ccccc3C1=O)C(C)(C)c1ssc(=S)c1-2,32.6% (active)
18,CC(=O)N1CCN(c2cccc(C)c2C)CC1,3.94% (inactive)
19,O=C(c1ccccc1)C(Cn1cncn1)C(Sc1ccccc1)c1ccccc1 (stereo unspecified),26.1% (inactive)
20,CC(Oc1ccc(-c2ccccc2)c(F)c1)c1ccn(S(=O)(=O)c2cccc3ccccc23)n1 (stereo unspecified),7.08% (inactive)
21,NS(=O)(=O)c1cccnc1Nc1cccc(Cl)c1,7.66% (inactive)
22,CCn1c(SCC(=O)Nc2cc(C)c(Cl)cc2OC)nnc1-c1ccco1,26.5% (inactive)
23,O=C(O)COc1ccc(-c2nccc(-c3cccs3)n2)cc1,0.28% (inactive)
24,COC(=O)Cc1cc(=O)n(-c2nc3ccccc3s2)[nH]1,11.8% (inactive)

row,Structure (SMILES),inhibition
1,O=C(NCCCN1CCCCCC1)C1CC(=O)N(C2CCCC2)C1 (stereo unspecified),39.6% (active)
2,CC(C)N(c1ccccc1)c1ncnc(NCCC(=O)O)c1[N+](=O)[O-],5.97% (inactive)
3,COc1cccc(N(CC(=O)N2CCc3ccccc3C2)S(C)(=O)=O)c1,2.59% (inactive)
4,CCOC(=O)c1ccc(N2C(=O)CC(N3CCC(C(=O)OCC)CC3)C2=O)cc1 (stereo unspecified),0% (inactive)
5,COc1cc(/C=N/O)cc(Br)c1OS(=O)(=O)c1ccc(C)cc1,55.4% (active)
6,CCC(=O)OCc1c(C(F)(F)F)nn(C)c1Oc1cccc(C(F)(F)F)c1,-7.2% (inactive)
7,CCOC(=O)c1sc2nc(SC)nc(-c3ccccc3)c2c1N,-7.15% (inactive)
8,Cc1cc(C)cc(OCC(=O)Nc2nc3ccc([N+](=O)[O-])cc3s2)c1,11.7% (inactive)
9,FC(F)(F)c1cc(-c2ccco2)nc(NCc2ccc(Cl)cc2)n1,25.8% (inactive)
10,Cc1cc(OC(=O)c2c(Cl)cccc2Cl)nc(C)n1,3.63% (inactive)
11,Nc1ccccc1SCc1cc([N+](=O)[O-])cc2c1OCOC2,13.6% (inactive)
12,COC(=O)c1[nH]c2cccc(C)c2c1NC(=O)CN1CCCc2ccccc21,19.7% (inactive)
13,O=c1c2ccccc2c(-c2ccc(Br)cc2)nn1Cc1ccccc1,12% (inactive)
14,COc1ccc(NC(C)=O)cc1NC(=O)CN1CCN(c2ccccn2)CC1,18.6% (inactive)
15,CC(C)OCCCNC(=O)C1CC(=O)N(C2CCCCCCC2)C1 (stereo unspecified),0.87% (inactive)
16,CCOC(=O)CSC1=C(C#N)C(c2sccc2C)CC(=O)N1 (stereo unspecified),11.5% (inactive)
17,CC(C)NC(=O)C(=O)N/N=C/c1ccco1,4.76% (inactive)
18,Nc1ccc(C(=O)OCC(=O)NC2CCCc3ccccc32)cc1[N+](=O)[O-] (stereo unspecified),16.1% (inactive)
19,Cc1ccc(C(=O)Nc2c(C#N)c(C)c(C)n2Cc2ccccc2)cc1,17.1% (inactive)
20,Clc1ccc(Nc2nc(-c3cccs3)cs2)nc1,45.4% (active)
21,CCOC1CS(=O)(=O)CC1OCC (stereo unspecified),8.62% (inactive)
22,O=C(COC(=O)c1n[nH]c2ccccc12)NCc1ccccc1,4.29% (inactive)
23,O=C(CCNS(=O)(=O)c1ccccc1C(F)(F)F)NCc1ccc2c(c1)OCO2,-1.95% (inactive)
24,O=C(Nc1ccccc1)c1ccccc1NC(=O)C(F)(F)F,10.5% (inactive)

row,Structure (SMILES),inhibition
1,COC(=O)c1ccccc1OCC(=O)N1CCN(c2ccc(Cl)cc2)CC1,13.6% (inactive)
2,CCC(c1nnnn1C1CCCC1)N(Cc1cccs1)Cc1cc2cccc(C)c2[nH]c1=O (stereo unspecified),38.6% (active)
3,COc1ccc(C)cc1S(=O)(=O)NC1CCCCC1,2.46% (inactive)
4,COc1ccc(OC)c(NC(=O)CN2CCN(C(=O)c3ccco3)CC2)c1,12.4% (inactive)
5,CCC1(C)Cc2c(sc3nnn(CC(=O)Nc4ccc(Cl)cc4)c(=O)c23)CO1 (stereo unspecified),6.74% (inactive)
6,CCc1ccc(C(=O)CSc2nnc(C)c(=O)[nH]2)cc1,22% (inactive)
7,CN=C1S/C(=C\c2ccc(Sc3ccc(Cl)cc3)o2)C(=O)N1C,-6.09% (inactive)
8,CCOC(=O)c1nnn(-c2nonc2-n2cccc2)c1CN1CCOCC1,-2.3% (inactive)
9,CCOC(=O)N1CCN(Cc2nc(N)nc(Nc3ccc(C)cc3)n2)CC1,-1.25% (inactive)
10,CCn1c(SCC(=O)Nc2ccccc2F)nc2c(c1=O)SC(C)C2 (stereo unspecified),103% (active)
11,Nc1c(-c2ccc(F)cc2)cnc2ncnn12,1.38% (inactive)
12,O=C(O)CSCNC(=O)CC12CC3CC(CC(C3)C1)C2,0.28% (inactive)
13,CC(Oc1ccc(F)cc1F)C(=O)/C=C/N(C)C (stereo unspecified),-1.04% (inactive)
14,NC(=O)c1c(NC(=O)CSc2nnc(-c3ccco3)n2N)sc2c1CCCC2,-1.04% (inactive)
15,O=Cc1c(N2CCN(c3cccc(Cl)c3)CC2)nc2ccccn2c1=O,20% (inactive)
16,CN(C)/C=C/C(=O)c1ccccc1F,36.4% (active)
17,O=C(CN1C(=O)CC(c2ccccc2)=Nc2ccccc21)NC1CCCCC1,7.73% (inactive)
18,CCN(CC)C(=O)CSc1nnc(CNc2ccc(F)cc2)n1Cc1ccco1,7.51% (inactive)
19,Cc1nn(C)cc1C(=O)NNC(=S)Nc1ccc(Cl)cc1,2.4% (inactive)
20,Cc1nc(SCC(=O)N2CC(=O)Nc3ccccc32)c2c(C)c(C)sc2n1,2.3% (inactive)
21,CSc1cc(C)n(-c2ccccc2C)c(=S)c1C(C)=O,4.46% (inactive)
22,CCOc1cc2[nH]c(=O)n(CCC(=O)NCc3ccc(OC)cc3)c(=O)c2cc1OCC,-0.15% (inactive)
23,O=C(COc1ccccc1F)NC1CC1,-0.64% (inactive)
24,C=CCNC(=S)NNc1ncnc2sc3c(c12)CC(C)(C)OC3,0% (inactive)
